This is a sample that favours compounds with a hit; in the whole collection about 1.4% have one here.
rTrxR1 inhibitor – qHTS Assay for Inhibitors of Mammalian Selenoprotein Thioredoxin Reductase 1 (TrxR1): qHTS; Thioredoxin reductase 1, cytoplasmic (Rattus norvegicus), O89049; recombinant rTrxR1, NADPH fluorescence consumption, selenite substrate; Potency, µM (top dose mostly 114 µM), without a hit: at the top dose activity change, negative = inhibition, actives largely listed as inhibitors; 1% of 390,000 active; AID 588453, 2011; also: potency is read from the fitted curve at half-maximal effect; nearly all actives have a fitted effect of over 65% in size
Target sequence (O89049 whole entry, looked up): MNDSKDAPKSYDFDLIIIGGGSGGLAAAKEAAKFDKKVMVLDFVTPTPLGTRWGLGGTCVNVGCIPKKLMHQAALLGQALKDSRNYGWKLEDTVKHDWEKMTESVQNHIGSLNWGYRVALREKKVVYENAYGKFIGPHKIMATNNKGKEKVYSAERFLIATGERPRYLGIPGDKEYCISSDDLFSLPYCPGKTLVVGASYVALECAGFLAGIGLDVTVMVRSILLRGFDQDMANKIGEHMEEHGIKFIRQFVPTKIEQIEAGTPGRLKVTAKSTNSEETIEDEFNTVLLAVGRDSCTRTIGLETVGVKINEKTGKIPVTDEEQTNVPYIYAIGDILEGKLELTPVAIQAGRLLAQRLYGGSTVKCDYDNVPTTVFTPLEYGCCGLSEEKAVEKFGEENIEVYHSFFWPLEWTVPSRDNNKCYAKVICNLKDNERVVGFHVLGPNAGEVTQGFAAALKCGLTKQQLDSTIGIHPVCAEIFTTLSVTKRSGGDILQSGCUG
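Rat TrxR1 (90 nM in the dispensed reagent) was pre-reduced with 400 uM NADPH for 5 min at room temperature, then incubated with compound for 15 min. After 400 uM selenite was added, NADPH fluorescence (Ex 340/Em 450 nm) was followed for 8 min.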
GLS inh – qHTS for Inhibitors of Glutaminase (GLS). GLS enzymatic activity, qHTS titration. Potency, µM (series often up to 45.5 µM), without a hit: at the highest dose activity change, negative = inhibition, usual class: inhibitors. 0.21% of 410,000 active; also: potency is read from the fitted curve at half-maximal effect
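Assay buffer: 45 mM KH2PO4 pH 8.2, 0.02% Tween-20. hKGA acts on L-glutamine (1 mM solution added); product glutamate is reported by an oxidase/peroxidase Amplex Red coupling, with fluorescence taken at baseline and 30 min.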
LDHA block – qHTS assay for inhibitors of human lactate dehydrogenase; L-lactate dehydrogenase A chain (Homo sapiens), P00338; purified LDHA, NADH/diaphorase-resazurin fluorescence; hits give low values; activity change, % (values are at about 110 or 230 µM); 0.15% of 480,000 active; AID 1347041, 2019; in the data active = activity change below about -30%; inconclusive = mostly about -25% to -30%;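 also: plate controls were DMSO wells for no effect and wells without enzyme for full effect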
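Human LDH5 at 2 nM final in Tris HCl pH 7.4 with 0.06 mM NADH and 0.2 mM pyruvate, reacted 5 minutes at room temperature. Remaining NADH coupled via diaphorase/resazurin; resorufin fluorescence read at 0 and 20 minutes, normalized to enzyme-free and DMSO wells.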
TrxR1 substrate – qHTS Assay for Substrates of Mammalian Selenoprotein Thioredoxin Reductase 1 (TrxR1): qHTS; purified TrxR1 substrate turnover, NADPH consumption readout; 0.01% of 390,000 active; Potency, µM (series often up to 114 µM), inactives show at the highest dose activity change, negative = substrate turnover; Thioredoxin reductase 1, cytoplasmic (Rattus norvegicus), O89049; AID 588456, 2011; also: potency is read from the fitted curve at half-maximal effect; nearly all actives have a fitted effect of over 50% in size
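Rat TrxR1, dispensed at 90 nM, was prereduced with 400 uM NADPH (final) for 5 min at ~22 deg C, then incubated with compound 15 min before 400 uM selenite. A first-read NADPH fluorescence drop versus no-compound background flagged substrates.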
IDH1 R132H inh – qHTS for Inhibitors of mutant isocitrate dehydrogenase 1 (IDH1): qHTS; Isocitrate dehydrogenase [NADP] cytoplasmic (Homo sapiens), O75874; IDH1-R132H enzyme, NADPH consumption, diaphorase/resazurin fluorescence; Potency, µM (doses to about 76.6 µM), for inactives: at the highest dose activity change, negative = inhibition, hits mostly inhibitors; 0.093% of 390,000 active; also: potency is read from the fitted curve at half-maximal effect; nearly all actives have a fitted effect of over 65% in size
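IDH1-R132H (0.5 ug/mL dispensed) in pH 7.5 Tris buffer was preincubated 30 min with compound, then given a substrate mix of 0.016 mM NADPH and 2 mM alpha-KG for 80 min at room temperature; remaining NADPH was read by diaphorase/resazurin fluorescence.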
PKM2 activator – qHTS Assay for Activators of Human Muscle isoform 2 Pyruvate Kinase; Potency, µM (highest dose often 57.5 µM), inactives show at the top dose activation, hits mostly activators; 0.34% of 260,000 active; purified PKM2, Kinase-Glo ATP luminescence, activation; response scale: 0% is enzyme alone, no compound; also: potency is read from the fitted curve at half-maximal effect; nearly all actives have a fitted effect of over 55% in size
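ATP formation by purified human PK-M2, quantified via coupled luciferase luminescence after 1 h at room temperature with 0.1 mM ADP and 0.5 mM PEP final.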
* = called active by the depositor; ? = inconclusive; nt = not tested or not shown; [ ] = dose if it differs, or a comment. Unless noted, calls follow the shape of the dose curve; as a rule, active = well fitted curve in the direction sought with a large enough effect; inconclusive = small, poorly fitted or top-dose-only effect, or another doubt; inactive = no such curve, though single readings can be large; an effect the other way counts as inactive or inconclusive. Unless noted, % is scaled to controls: 0 for no effect and ±100 for the full control effect.

SMILES	rTrxR1 inhibitor	GLS inh	LDHA block	TrxR1 substrate	IDH1 R132H inh	PKM2 activator
Cc1cc2c(cc1S(=O)(=O)NCc1ccc(F)cc1)n(C)c(=O)c(=O)n2C	14%	3%	-7	3%	9%	nt
N#Cc1ccc(-c2ccc(-c3nc4ccccc4c(=O)[nH]3)o2)cc1	nt	nt	5	nt	nt	nt
Cc1ccc(/C=C2\C(=O)ON=C2c2ccccc2)o1	17%[57.1 µM]	-15%	0	-11%	8%	-3%
COc1ccc(C2NC(=O)NC(O)(C(F)(F)F)C2C(=O)c2ccccc2)cc1OC (stereo not given)	28µM*	8%	-3	-4%	-2%	-6%
COc1ccc(S(=O)(=O)N2CCN(C(=O)c3cccs3)CC2)cc1	-113%	7%	-7	-13%	3%	14µM*
Cc1ccc(CN(C)C(=O)C2CCC(=O)N(CC3CCCCC3)C2)o1 (stereo not given)	40µM*	-3%	2	6%	0%	2%
O=C(CN1CCN(c2ccccc2)CC1)N1N=C(c2cc3ccccc3o2)CC1c1ccco1 (stereo not given)	nt	nt	-2	nt	nt	nt
COc1cc2ccccc2cc1C(=O)Nc1ccccc1SCC(N)=O	nt	nt	0	nt	nt	nt
COc1ccc(CNC(=O)/C=C/c2ccco2)cc1OC	?	0%	-4	3%	0%	14%
O=C(O)c1ccccc1SC1CC(=O)N(c2ccc3c(c2)OCO3)C1=O (stereo not given)	40µM*	-10%	4	8%	3%	5%
CCN(CC)S(=O)(=O)c1ccc(OC)c(NC(=O)/C=C/c2ccco2)c1	18µM*	-5%	-3	-4%	-1%	4%
Nc1ccc(S(=O)(=O)N2CCN(S(=O)(=O)c3ccc4c(c3)OCCO4)CC2)cc1	nt	nt	-3	nt	nt	nt
C=CCOc1ccccc1C(=O)Nc1ccc(C#N)cc1	nt	nt	4	nt	nt	nt
CSc1ccccc1NC(=O)CSc1cc(C)c2ccccc2n1	nt	nt	-6	nt	nt	nt
COc1ccccc1N1CCN(C(=O)/C=C/c2ccco2)CC1	40µM*	0%	-4	-7%	5%	?
COc1cc(C#Cc2c(-c3ccccc3)n(C)c3ccccc23)cc(OC)c1	45µM*	3%	-7	36%	1%[38.3 µM]	3%
Cc1ccc2nc(-c3ccncc3)c(NC3CCCC3)n2c1	12%	13%	-10	4%	1%	nt
Cc1cccc(NC(=O)CSc2ncc3c(n2)-c2ccc(Cl)cc2N(C)S3(=O)=O)c1	nt	nt	-8	nt	nt	nt
CCNC(=O)c1c(NC(=O)c2nc(S(=O)(=O)CC)ncc2Cl)sc2c1CCCC2	14µM*	0%	2	-9%	13%	nt
COc1ccc(C(=O)N2CCN(C3CCN(Cc4ccccc4)CC3)CC2)cc1OC	-7%	12%	-40*	-9%	-1%	-2%
Cc1cccc(C(=O)NC(=S)Nc2ccc(N3CCOCC3)cc2)c1	32µM*	-11%	0	-8%	-2%	-5%
CCOc1ccc2nc(S(=O)(=O)NC(=O)C3(C)CCN3C(=O)c3cc(C)n(C)n3)sc2c1 (stereo not given)	nt	-2%	-67*	nt	nt	nt
CCN(CC)Cc1cc(C(C)=O)ccc1OCC(C)C	35µM*	5%	-5	-5%	1%	-3%
N#Cc1ccc(CSc2nnc(NC(=O)c3ccc4ncsc4c3)s2)cc1	19%[57.1 µM]	4µM*	-9	8%[57.1 µM]	?	-10%
Cn1cnnc1SCC(=O)c1cc2ccccc2oc1=O	7.1µM*	69%	8	7%	3%	23%
SMILES	rTrxR1 inhibitor	GLS inh	LDHA block	TrxR1 substrate	IDH1 R132H inh	PKM2 activator
CC(=O)Nc1ccc(C(=O)/C=C/c2ccco2)cc1	45µM*	?	0	-11%	5%	?
O=C1c2cc(S(=O)(=O)NCCO)ccc2-c2ccc(S(=O)(=O)NCCO)cc21	13%[11.4 µM]	1%	-5	6%[57.1 µM]	11%	5.6µM*
CON(C)C(=O)CC1Sc2ccc(Cl)cc2NC1=O (stereo not given)	nt	nt	2	nt	nt	nt
Nc1cc2nc3ccccc3oc-2cc1=O	?	2%	7	-9%	11%	0%
O=C(COc1ccccc1)N(Cc1cccnc1)c1nc2ccc(F)cc2s1	0%[57.1 µM]	-3%	-3	-4%[57.1 µM]	13%	nt
Cc1ccc(-c2cc(-c3ccc(F)cc3)c(C#N)c(N)n2)o1	16µM*	-1%	7	81%	-7%	?
Cn1cnc([N+](=O)[O-])c1C(=O)Nc1cccc([N+](=O)[O-])c1	-2%	2%	0	3%[0.0914 µM]	1%	5%
O=C(CCNc1ccc(F)cc1)c1cccc([N+](=O)[O-])c1	3.5µM*	23%	-4	5%	9%	-10%
CCn1c(SCC(=O)NCc2ccco2)nnc1C1CCCC1	?	14%	-14	-10%	0%	-5%
COc1ccc(C(=O)n2nnc3ccccc32)cc1OC	3.2µM*	-11%	-12	-6%	2%	1%
CCOc1ccccc1N/C(=C(/C(Cl)=C(Cl)Cl)[N+](=O)[O-])n1cncn1	22µM*	-6%	7	-14%	5%	4%
C=C1CC(COc2cc(=O)oc3ccccc23)(c2ccccc2)OC1=O (stereo not given)	32µM*	8%	-3	-7%	-10%	nt
CCN(CC)C(=O)Oc1ccc2c(=O)c(-c3ccc(OC)cc3)c(C(F)(F)F)oc2c1	nt	nt	8	nt	nt	nt
Cc1oc(-c2ccccc2)nc1C(=O)OCC(=O)NC(N)=O	nt	nt	5	nt	nt	nt
CCn1c(SCC(=O)Nc2ccccc2)nc2c1c(=O)n(C)c(=O)n2C	6%[57.1 µM]	-4%	-7	6%[57.1 µM]	3%	7.9µM*
Nc1c2c(nc3ccn(Cc4ccccc4)c(=O)c13)CCC2	-8%	2%	-3	17%	1%	14µM*
CCN1CCc2c(sc(N)c2C#N)C1	21%[57.1 µM]	-23%	-1	17%[57.1 µM]	10%	5%
N#C/C(=C\c1ccc(O)c(O)c1)C(=O)N1CCCC1	-7%	?	4	-6%	-2%	-2%
O=C(c1nc[nH]c1C(=O)N1CCc2ccccc2C1)N1CCc2ccccc2C1	5%[57.1 µM]	11%	2	-6%[57.1 µM]	9%	nt
O=C(O)C(c1c[nH]c2ccc(OCc3ccccc3)cc12)N1CCN(CCOCCO)CC1 (stereo not given)	nt	nt	6	nt	nt	nt
Cc1cc(C)n2c(=O)c3ccc(Cl)cc3nc2c1C#N	24%[57.1 µM]	?	-6	4%[57.1 µM]	2%	17%

High-throughput results as filed in PubChem BioAssay.
